This is a sample that favours compounds with a hit; in the whole collection about 4.3% have one here.
CHOP inh – inhibitors of CHOP promoter induction, primary screen, cell-based, unfolded protein response, luciferase reporter | hit rate 3.8% among 220,000 | CHO-K1 CHOP-promoter luciferase, tunicamycin-induced, 15-18 h | inhibition, % at 10 µM;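 active = compounds that reduced the stress-induced luciferase reporter signal by more than about 70% of percent inhibition, limit read from the data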
KKLEB tox – cytotoxicity in KKLEB CF airway cells, primary screen, cytotoxicity control for CF NF-kB inhibitor project, cell-based, uHTS, fluorescence assay plates | KKLEB CF airway cells viability, ATPlite luminescence, overnight; stronger effect = lower value; cells stimulated with P. aeruginosa culture filtrate | hit rate 0.36% among 360,000 | activity change (cytotoxicity), % at 5 µM;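 active = corrected activity change at or below -50% at 5 µM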
CF NFkB block – inhibitors of PAF-induced NF-kB signaling, primary screen, cell-based, GFP fluorescence, uHTS. hit rate 0.86% among 360,000. inhibition, % at 5 µM. AID 588850, 2011. KKLEB NF-kB-GFP reporter, GFP fluorescence overnight;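 active = at least 50% inhibition at 5 µM, scaled per plate between neutral and stimulator controls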;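 note: PAF is a Pseudomonas aeruginosa culture filtrate used as stimulus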
Peg3 promoter – Peg3 promoter-driven luciferase inhibitors, primary screen, cell-based, HeLa, luciferase luminescence. HeLa PEG-Prom luciferase reporter, overnight. inhibition, % at 20 µM. AID 588405, 2011. hit rate 1.7% among 360,000;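 active = inhibition of at least 50% at 20 µM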
TRPM1 prom inh – inhibitors of MITF-dependent TRPM1 promoter reporter, primary screen, cell-based, SK-MEL-5, single point, luciferase; SK-MEL-5 TRPM1 promoter luciferase, 24 h; inhibition, % at 12.5 µM; hit rate 0.83% among 330,000;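 active = mean inhibition across replicates of 60% or more, whatever share of single replicates reaches that level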
HIF-2a block – HIF-2a reporter inhibitors, primary screen, luminescence, 786-0 RCC cells; 786-0 RCC cells HIF-2a reporter, luciferase luminescence, overnight; inhibition, % at 18.8 µM; hit rate 0.72% among 360,000; AID 624352, 2012;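 active = inhibition of the luminescence signal of 40% or more relative to plate controls, in a single-dose primary screen at 18.75 µM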
Large screens that a line does not name were inactive.

Cc1cc(C)n(CCOC(=O)c2sc3ccccc3c2Cl)n1	CHOP inh 74
COc1ccc(CN2CCCC(C(=O)c3cccc(OC(C)C)c3)C2)cc1Cn1cccn1 (configuration not stated)	none
COc1ccccc1CN1CCC(CNS(=O)(=O)c2cc(-c3onc(C)c3C)ccc2OC)CC1	none (no result: CHOP inh)
Cc1nn(CC(=O)Nc2ccc(N3CCOCC3)cc2)c(C)c1Cl	none (no result: CHOP inh)
COc1ccc(OCC(=O)N2CCCC(Nc3ccc(C)c(C)c3)C2)cc1 (configuration not stated)	none (no result: CHOP inh, TRPM1 prom inh)
Cc1cccc(N2CCN(CC(=O)Nc3ccc(-n4cnnn4)cc3)CC2)c1C	CHOP inh 94.1
Nc1c(C(=O)NC2CCCC2)c2nc3ccccc3nc2n1N	CHOP inh 74
CCOC(=O)c1c(NC(=O)CN2CCCCC2)sc(CN(C)C)c1-c1ccccc1	none
CC(O)(Cc1cccnc1)c1cccs1 (configuration not stated)	none (no result: CHOP inh)
COc1cc(CNc2ncn[nH]2)ccc1OCc1cccc(C)c1	none
CC1=C(C(=O)N(C)C)CC(CC(=O)NCc2cccc3ccccc23)C(=O)N1CCCN1CCCC1=O (configuration not stated)	none (no result: CHOP inh, TRPM1 prom inh)
COc1ccc(-c2nc3ccc(Br)cn3c2Cc2cccc(Cl)c2)cc1OC	none (no result: CHOP inh, TRPM1 prom inh)
Cc1cccc(NC(=S)N=Nc2c(O)[nH]c3ccccc23)c1	CHOP inh 87
Cc1ccc(-n2nc(C)c3c(C)c(CCC(=O)Nc4ccc(CN5CCCC5)cc4)c(C)nc32)cc1	Peg3 promoter 68, TRPM1 prom inh 65
CCCc1nc2ccccc2c(=O)n1NC(=O)c1c(O)c2cccc3c2n(c1=O)CCC3	none
Cc1cc(OCC(F)(F)C(F)(F)C(F)(F)C(F)(F)C(F)(F)C(F)F)nc(N)n1	CHOP inh 90.7
O=C(OC(c1ccc(NS(=O)(=O)c2ccccc2)cc1)(C(F)(F)F)C(F)(F)F)c1ccccc1	CHOP inh 92
O=C1C(Br)=C(c2ccccc2)C(c2ccccc2)=C1c1ccccc1	KKLEB tox -74, CF NFkB block 79, Peg3 promoter 105, TRPM1 prom inh 80 (no result: CHOP inh)
Cc1ccc(NS(=O)(=O)c2ccc(NC(=O)c3cccs3)cc2)cc1	CHOP inh 77
O=C(c1ccc(Cl)cc1)N1CCC(O)(CSc2ccc(Cl)cc2)CC1	CHOP inh 72
COc1cccc(N(C(=O)Cn2nnc(-c3cccs3)n2)C(C(=O)NC(C)C)c2ccc(C)o2)c1 (configuration not stated)	CHOP inh 93
C=C(C)c1ccccc1	none (no result: CHOP inh)
CCc1ccc(C(=O)Nc2cc(S(=O)(=O)N3CCOCC3)ccc2N2CCOCC2)cc1	none (no result: CHOP inh)
O=C(CCNS(=O)(=O)c1ccccc1)NCC1CCCCC1	none (no result: CHOP inh)
COc1cccc(/C=N/Nc2nc3ccccc3n3cnnc23)c1	none
Cc1ccc(NN2C(=O)C=CC2=O)cc1	none
O=C(CSc1ncc(-c2ccccc2)n1C1CCCC1)N1CCc2ccccc21	CHOP inh 75
COC(=O)Cc1ccc(NC(=S)N2CCN(c3ccc(F)cc3)CC2)cc1	CHOP inh 71.9
Cc1c(C(=O)NCCC#N)sc(=O)n1Cc1ccccc1F	none (no result: CHOP inh, TRPM1 prom inh)
Cc1ccccc1Cn1ccc(NC(=O)c2cnn3c(C(F)(F)F)cc(-c4ccco4)nc23)n1	Peg3 promoter 51
COC(=O)C(CCSC)NC(=O)CNS(=O)(=O)c1ccc(Br)cc1 (configuration not stated)	CHOP inh 80
CN1C[C@@H]2[C@@H]3C(=O)N(Cc4ccccc4)C(=O)[C@@H]3[C@](Cc3ccccc3)(C1=O)N2C(=O)c1ccc(Br)cc1	none (no result: CHOP inh)
CC(/C=N/NC(=O)c1cc(C(C)C)[nH]n1)=C\c1ccccc1	none
COCCNC(=O)/C(C#N)=C/c1cn(CC(=O)NCc2ccco2)c2ccccc12	none
C=CCNC(=O)Cn1c(=O)c2c(ncn2CCC(C)C)n(Cc2ccccc2)c1=O	none (no result: CHOP inh)
Clc1ccccc1Cn1nnc2ccccc21	none (no result: CHOP inh)
CC(C)OC(=O)CSc1nc2ccccc2s1	none
COc1cccc(-c2cc(C(=O)N3CCCc4ccccc43)no2)c1	CHOP inh 73.1

Screening data as filed in PubChem BioAssay.
